Test results from the supplement of paper PMC9694430.
Structures can show the parent of a compound that is named as a salt.

What was measured:
Assay in all cases: thermal shift delta Tm vs DMSO control; higher = stronger stabilization (binding)
Conditions in all cases: 12.5 µM; protein concentration 2 µM
LOC_OS01G57100-cb003 = tested on: LOC_OS01G57100-cb003
In short: (§1)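 Rice kinase domain constructs, made in E. coli and purified, were placed in 96-well plates at 2 μM in 19.5 μl of 100 mM potassium phosphate pH 7.5, 150 mM NaCl, 10% glycerol and 5 × SYPRO Orange, with compound in DMSO. A temperature ramp from 25°C to 95°C at 0.05°C/s was used for differential scanning fluorimetry. The melting temperature shift is a triplicate mean compared with DMSO-only protein, derived from Boltzmann fits.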

LOC_OS01G60330-cb001 = tested on: LOC_OS01G60330-cb001
In short: as §1

LOC_OS01G60700-cb002 = tested on: LOC_OS01G60700-cb002
In short: as §1

LOC_OS01G63280-cb003 = tested on: LOC_OS01G63280-cb003
In short: as §1

LOC_OS01G67340-cb003 = tested on: LOC_OS01G67340-cb003
In short: as §1

LOC_OS01G70970-cb002 = tested on: LOC_OS01G70970-cb002
In short: as §1

LOC_OS02G07810-cb001 = tested on: LOC_OS02G07810-cb001
In short: as §1

LOC_OS02G08530-cb003 = tested on: LOC_OS02G08530-cb003
In short: as §1

LOC_OS02G14120-cb001 = tested on: LOC_OS02G14120-cb001
In short: as §1

LOC_OS02G17970-cb001 = tested on: LOC_OS02G17970-cb001
In short: as §1

LOC_OS02G45750-cb003 = tested on: LOC_OS02G45750-cb003
In short: as §1

LOC_OS02G54510-cb004 = tested on: LOC_OS02G54510-cb004
In short: as §1

LOC_OS03G04050-cb001 = tested on: LOC_OS03G04050-cb001
In short: as §1

LOC_OS03G12390-cb001 = tested on: LOC_OS03G12390-cb001
In short: as §1

LOC_OS03G27990-cb004 = tested on: LOC_OS03G27990-cb004
In short: as §1

LOC_OS03G50450-cb001 = tested on: LOC_OS03G50450-cb001
In short: as §1

LOC_OS03G50810-cb003 = tested on: LOC_OS03G50810-cb003
In short: as §1

LOC_OS04G35114-cb001 = tested on: LOC_OS04G35114-cb001
In short: as §1

LOC_OS04G38480-cb003 = tested on: T1, LOC_OS04G38480-cb003
T1 sequence (whole entry): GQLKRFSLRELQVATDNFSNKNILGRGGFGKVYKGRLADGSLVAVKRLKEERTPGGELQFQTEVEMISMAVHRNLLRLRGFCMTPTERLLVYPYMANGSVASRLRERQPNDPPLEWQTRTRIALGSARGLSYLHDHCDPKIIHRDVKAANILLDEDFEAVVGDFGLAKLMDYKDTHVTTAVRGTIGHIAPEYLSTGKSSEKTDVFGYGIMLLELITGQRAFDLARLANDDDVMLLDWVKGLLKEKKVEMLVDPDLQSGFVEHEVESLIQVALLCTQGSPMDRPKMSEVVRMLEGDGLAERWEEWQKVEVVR
In short: as §1

LOC_OS04G41100-cb001 = tested on: T2, LOC_OS04G41100-cb001
T2 sequence (whole entry): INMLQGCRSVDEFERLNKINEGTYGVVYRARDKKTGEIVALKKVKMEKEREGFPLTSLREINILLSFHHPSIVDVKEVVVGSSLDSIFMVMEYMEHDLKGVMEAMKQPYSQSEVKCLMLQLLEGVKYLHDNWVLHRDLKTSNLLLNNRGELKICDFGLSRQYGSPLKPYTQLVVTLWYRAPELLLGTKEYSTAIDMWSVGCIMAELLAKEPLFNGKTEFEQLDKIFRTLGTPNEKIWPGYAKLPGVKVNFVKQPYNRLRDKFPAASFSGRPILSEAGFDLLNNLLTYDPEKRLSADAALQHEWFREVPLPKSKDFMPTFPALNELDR
In short: as §1
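Further: purified Escherichia coli-expressed rice kinase domain construct.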

SMILES	thermal shift delta Tm (LOC_OS01G57100-cb003) [°C]	thermal shift delta Tm (LOC_OS01G60330-cb001) [°C]	thermal shift delta Tm (LOC_OS01G60700-cb002) [°C]	thermal shift delta Tm (LOC_OS01G63280-cb003) [°C]	thermal shift delta Tm (LOC_OS01G67340-cb003) [°C]	thermal shift delta Tm (LOC_OS01G70970-cb002) [°C]	thermal shift delta Tm (LOC_OS02G07810-cb001) [°C]	thermal shift delta Tm (LOC_OS02G08530-cb003) [°C]	thermal shift delta Tm (LOC_OS02G14120-cb001) [°C]	thermal shift delta Tm (LOC_OS02G17970-cb001) [°C]	thermal shift delta Tm (LOC_OS02G45750-cb003) [°C]	thermal shift delta Tm (LOC_OS02G54510-cb004) [°C]	thermal shift delta Tm (LOC_OS03G04050-cb001) [°C]	thermal shift delta Tm (LOC_OS03G12390-cb001) [°C]	thermal shift delta Tm (LOC_OS03G27990-cb004) [°C]	thermal shift delta Tm (LOC_OS03G50450-cb001) [°C]	thermal shift delta Tm (LOC_OS03G50810-cb003) [°C]	thermal shift delta Tm (LOC_OS04G35114-cb001) [°C]	thermal shift delta Tm (LOC_OS04G38480-cb003) [°C]	thermal shift delta Tm (LOC_OS04G41100-cb001) [°C]
Cc1cccc(Nc2nc(NC3CCCCC3N)ncc2C(N)=O)c1 (stereo not given)	2.09	1.38	1.44	0.64	2.38	2.39	-0.08	4.25	4.75	0.86	0.65	1.67	0.03	2.43	3.15	4.23	1.34	0.3	1.83	0.73
CN1CCC(CNc2ccc3ncc(-c4cccc(OC(F)(F)F)c4)n3n2)CC1 [SGI-1776 free base]	0.83	0.19	0.47	0.98	-0.25	1.79	0.42	2.78	7.23	-0.26	3.47	0.36	-0.12	0.16	0.31	0.18	3.02	4.33	1.08	0.53
CNC(=O)c1ccccc1Sc1ccc2c(/C=C/c3ccccn3)n[nH]c2c1 [Axitinib]	0.01	1.21	1.17	0.65	-0.05	0.68	0.49	0.53	3.54	-0.24	4.92	0.12	0.3	0.31	0.01	0.21	0.35	2.98	0.63	0.65
C=CC(=O)N[C@H]1CCOC[C@H]1Nc1ncc2cc(-c3c(Cl)c(OC)cc(OC)c3Cl)ccc2n1	2.49	-0.43	-0.29	-0.43	-0.17	-0.04	-1.01	0.62	0.55	-0.41	1.19	-0.3	0.08	-0.37	-0.08	0.02	-0.2	0.09	0.04	0.17
N#Cc1c(NC(=O)c2cccc3ccccc23)sc2c1CCCC2 [JNK Inhibitor IX]	1.35	1.18	0.63	-0.18	0.34	0	0.12	0.47	-0.31	0.76	0.59	-0.12	0.41	-0.14	0.23	0.19	0.38	0.53	1.73	0.46
Cn1cc(-c2ccc3nnc(C(F)(F)c4ccc5ncccc5c4)n3n2)cn1	1.42	1.1	1.32	0.31	-0.37	0.13	0.91	1.21	2.28	0.51	0.26	-0.14	0.41	0.23	-0.02	0.07	0.22	0.35	0.98	0.6
COc1cccc(-c2cc(=O)c3ccccc3o2)c1N	-0.23	0.99	0.39	-0.2	-0.8	0.32	0.94	0.37	-0.3	-0.31	-0.15	0.15	0.23	0.21	0.01	0.16	0.04	0.26	-0.06	0.2
C[C@@H](Oc1ccc2[nH]nc(/C=C/c3cnn(CCO)c3)c2c1)c1c(Cl)cncc1Cl	2.21	7.79	0.64	7.65	12.6	12.2	0.37	5.56	15	-0.09	13.1	7.93	0.05	10.5	9.48	6.65	6.58	12.3	5.56	1.48
Cn1cc(-c2ccc3nnc(Sc4ccc5ncccc5c4)n3n2)cn1	0.37	0.34	1.28	0.23	0.43	0.3	0.16	1.1	1.81	0.07	0.93	0.23	0.63	-0.22	0.45	0.82	0.32	0.81	1.04	0.48
COc1cc(Nc2ncc(F)c(Nc3ccc4c(n3)N(COP(=O)(O)O)C(=O)C(C)(C)O4)n2)cc(OC)c1OC [R788 (Fostamatinib) Disodium]	1.79	1.17	1.17	1.12	0.57	1.43	0.47	0.82	5.05	1.55	2.5	0.47	0.33	1.17	1.08	7.52	2.27	2.02	2.06	0.34
CCCCCCCCc1ccc(CCC(N)(CO)CO)cc1 [Fingolimod (FTY720) HCl]	0.23	0.41	0.6	-1.03	-0.42	-0.82	-1.73	-0.4	-0.78	-0.74	-0.8	-0.96	-0.79	-1.7	-0.42	-0.24	-1.68	-0.12	0.32	0.19
N#CCNC(=O)c1ccc(-c2ccnc(Nc3ccc(N4CCOCC4)cc3)n2)cc1 [Momelotinib (CYT387)]	1.85	6.73	1.01	0.32	1.56	0.41	0.78	1.72	9.13	0.53	7.23	1.25	0.41	2.09	0.29	1.99	2.03	3.88	3.2	2.25
CC1(C)C=Cc2c(ccc3c2OC[C@@H](c2ccc(O)cc2O)C3)O1 [Glabridin]	0.87	2.93	-0.87	3.61	0.86	1.29	-0.38	0.24	0.34	0.51	0.34	-0.24	0.88	0.93	0.6	0.36	0.74	0.79	1.12	0.7
